TGFb SMAD3 inh: qHTS for Inhibitors of TGF-b; HepG2 CAGA-GFP TGF-b/SMAD3 reporter, GFP fluorescence, 18 h; TGF-beta stimulated, 500 pg/mL final; Potency, µM (top dose mostly 46.1 µM), usual class: inhibitors; 410,000 compounds, 1.2% hits; also: nearly all actives have a fitted effect of over 65% in size
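Cell-based qHTS in HEPG2 carrying a CAGA-GFP Smad reporter; compounds added before 500 pg/mL final TGF-beta, 18 h incubation at 37 degrees C, GFP fluorescence quantified per cell by imaging cytometry.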
IL-1B inflam inh: qHTS for Inhibitors of Inflammasome Signaling: IL-1-beta AlphaLISA Primary Screen; 360,000 compounds, 4.7% hits; AID 743279, 2014; THP-1 LPS/ATP IL-1B secretion, AlphaLISA, 16 h; active compounds read low; activity change, % at 57.5 µM; in the data active = activity change below about -50%; inconclusive = mostly about -30% to -49%
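Secreted IL-1B measured by AlphaLISA bead assay after 16 h compound exposure of THP-1 cells; compounds (final up to 57.5 uM) added 1 h before LPS (250 ng/mL) and ATP (1.25 mM) stimulation; lower signal means less secretion.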
ASM inhibitor: Inhibitors of Secretory Acid Sphingomyelinase (S-ASM): qHTS; 340,000 compounds, 0.006% hits; Potency, µM (highest dose often 57.5 µM), usual class: inhibitors; Sphingomyelin phosphodiesterase (Homo sapiens), P17405; placental ASM, HMU-PC fluorogenic substrate, 60 min
Target sequence (P17405 47-631 limits assumed): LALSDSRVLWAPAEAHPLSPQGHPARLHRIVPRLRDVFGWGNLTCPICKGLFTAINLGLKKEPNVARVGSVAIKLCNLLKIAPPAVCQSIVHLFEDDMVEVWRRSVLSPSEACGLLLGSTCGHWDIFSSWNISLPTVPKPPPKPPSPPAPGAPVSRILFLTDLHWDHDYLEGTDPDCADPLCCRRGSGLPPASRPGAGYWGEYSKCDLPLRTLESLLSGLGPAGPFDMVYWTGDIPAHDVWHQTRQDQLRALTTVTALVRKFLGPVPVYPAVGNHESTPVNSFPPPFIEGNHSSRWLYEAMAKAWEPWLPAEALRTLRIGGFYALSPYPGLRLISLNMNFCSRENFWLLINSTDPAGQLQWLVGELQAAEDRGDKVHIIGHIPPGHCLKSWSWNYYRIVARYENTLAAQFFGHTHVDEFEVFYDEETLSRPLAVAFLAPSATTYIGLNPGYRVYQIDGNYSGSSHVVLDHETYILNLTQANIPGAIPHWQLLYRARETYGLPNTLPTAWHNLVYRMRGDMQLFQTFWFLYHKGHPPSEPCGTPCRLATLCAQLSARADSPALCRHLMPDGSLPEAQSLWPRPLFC
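Fluorogenic HMU-PC substrate (9 uM final) is turned over by placental ASM in 60 min at 37 C after a 10 min compound preincubation. Reaction ended by alkaline stop (pH 10), with fluorescence read at 386/447 nm.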
TDP1 cell CPT: qHTS for Inhibitors of human tyrosyl-DNA phosphodiesterase 1 (TDP1): qHTS in cells in presence of CPT | chicken DT40 Tdp1-/-;hTDP1 cells + 20 nM CPT, ATP luminescence, 48 h | 420,000 compounds, 12% hits | AID 686979, 2013 | Potency, µM (top dose mostly 46.2 µM), usual class: inhibitors; also: nearly all actives have a fitted effect of over 55% in size
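Chicken DT40 Tdp1-/- cells stably complemented with human TDP1 were seeded at 400 cells/well in medium containing 20 nM camptothecin, exposed to pin-transferred compounds, and grown at 37 °C for at least 48 hr. Viability was read as ATP luminescence.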
HepG2 tox: qHTS for Inhibitors of TGF-b: Cytotox Counterscreen | Potency, µM (titrated, usually from 46.1 µM), most hits filed as cytotoxic | 410,000 compounds, 0.76% hits | HepG2 CAGA-GFP viability, ATP luminescence, 18 h
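HepG2 CAGA-GFP cells (1000/well, DMEM with 1% FBS) received compound, then TGF-beta at 500 pg/mL final, and were incubated 18 hours at 37 degrees C. Viability was read by CellTiter-Glo luminescence. Media-only wells were set as complete cell-killing and DMSO as no toxicity.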
DT40 TDP1 no CPT: qHTS for Inhibitors of human tyrosyl-DNA phosphodiesterase 1 (TDP1): qHTS in cells in absence of CPT; DT40 Tdp1-/- hTDP1 cells, no CPT, ATP luminescence, 48 h; Potency, µM (titrated, usually from 46.2 µM), actives largely listed as inhibitors; 420,000 compounds, 15% hits; also: nearly all actives have a fitted effect of over 55% in size
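Camptothecin absent (DMSO only). Human TDP1-complemented DT40 knockout cells, 400 cells/well, 37 °C for minimum 48 hr; ATP measured via CellTiter-Glo, 30 min dark incubation, luminescence.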
Each line names hits and unclear results; the compound was inactive in the other large screens; ! = not active in a repeat. Only some compounds are listed: those with a hit (about 19% of all), similar ones and a draw of the others. Unless noted, calls follow the shape of the dose curve; as a rule, active = well fitted curve in the direction sought with a large enough effect; inconclusive = small, poorly fitted or top-dose-only effect, or another doubt; inactive = no such curve, though single readings can be large; an effect the other way counts as inactive or inconclusive.

O=[N+]([O-])c1ccc(S(=O)(=O)NN=C2CCCCC2)cc1	DT40 TDP1 no CPT inconclusive
CS(=O)c1ccc(-c2nc(-c3ccc(F)cc3)c(-c3ccncc3)[nH]2)cc1 (stereo unspecified)	TDP1 cell CPT 30µM!, DT40 TDP1 no CPT 15µM (no result: TGFb SMAD3 inh, IL-1B inflam inh, ASM inhibitor, HepG2 tox)
COc1ccc(CNC(=O)C2CCN(c3nc(OC)nc(OC)n3)CC2)cc1	TDP1 cell CPT inconclusive, DT40 TDP1 no CPT 16µM
N[C@@H](CCCCP(=O)(O)O)C(=O)O	none (no result: TGFb SMAD3 inh, IL-1B inflam inh, ASM inhibitor, HepG2 tox)
CN1CCC(OC(=O)Cc2ccccc2)CC1	none
O=C1c2ccccc2C(=O)c2ccccc21	none (no result: TGFb SMAD3 inh, IL-1B inflam inh, ASM inhibitor, HepG2 tox)
Cc1nnc(N2CCC(C(=O)NCc3ccc(N(C)C)cc3)CC2)c2nn(-c3ccccc3)c(C)c12	TDP1 cell CPT inconclusive, DT40 TDP1 no CPT inconclusive (no result: IL-1B inflam inh, ASM inhibitor)
CNC(C)C(O)c1ccc(O)cc1 (stereo unspecified)	none (no result: TGFb SMAD3 inh, IL-1B inflam inh, ASM inhibitor, HepG2 tox)
O[C@H]1CCCC[C@H]1N1CCC(c2ccccc2)CC1	none (no result: TGFb SMAD3 inh, IL-1B inflam inh, ASM inhibitor, HepG2 tox)
COc1ccc(C(=O)Nc2ccccc2-c2nnn(CC(=O)Nc3ccc4c(c3)OCCO4)n2)cc1	TDP1 cell CPT inconclusive, DT40 TDP1 no CPT inconclusive
CCC1(Cc2ccccc2)C(=O)NC(=S)N(C)C1=O (stereo unspecified)	none
Fc1ccc(C[n+]2c(-c3ccccc3)cc(-c3ccccc3)cc2-c2ccccc2)cc1	TGFb SMAD3 inh inconclusive, TDP1 cell CPT 1.2µM, DT40 TDP1 no CPT 0.58µM
O=C(CSc1ncnc2c1nnn2-c1ccc(F)cc1)NCC1CCCO1 (stereo unspecified)	IL-1B inflam inh inconclusive, TDP1 cell CPT 15µM, DT40 TDP1 no CPT 21µM
CC(C)C1CN1CC(O)Cn1ccnc1[N+](=O)[O-] (stereo unspecified)	TDP1 cell CPT 18µM, DT40 TDP1 no CPT inconclusive (no result: ASM inhibitor)
CN1CC[C@@]2(CCCN(C(=O)c3ccco3)C2)C1	none (no result: TGFb SMAD3 inh, IL-1B inflam inh, ASM inhibitor, HepG2 tox)
C[C@]12CC[C@H](O)C[C@H]1CC[C@@H]1[C@@H]2CC[C@]2(C)C(=O)CC[C@@H]12	DT40 TDP1 no CPT inconclusive
O=[N+]([O-])c1ccc(-[n+]2c(-c3ccccc3)cc(-c3ccccc3)cc2-c2ccccc2)cc1	TDP1 cell CPT inconclusive, DT40 TDP1 no CPT 21µM
COc1ccc(CNC(=O)C2CCN(C(=O)c3cnn(-c4ccccc4)c3-n3cccc3)CC2)cc1	TGFb SMAD3 inh inconclusive, TDP1 cell CPT 16µM, DT40 TDP1 no CPT 6.5µM (no result: IL-1B inflam inh, ASM inhibitor)
Cc1cc(C=O)c(C)n1C1CC1	none
Cc1nc2cnc(N3CCNCC3)nc2n(C)c1=O	none (no result: TGFb SMAD3 inh, IL-1B inflam inh, ASM inhibitor, HepG2 tox)
Cc1cccc(C(=O)Nc2nnc(SCC(=O)NCc3ccco3)s2)c1	TGFb SMAD3 inh inconclusive
CCOc1ccc(-c2cc(C)[n+](CCO)c(-c3ccc(OCC)cc3)c2)cc1	IL-1B inflam inh -75, TDP1 cell CPT 1.5µM, DT40 TDP1 no CPT 0.65µM
CCOc1ccc(N)cc1	none
Cc1ccccc1Cn1cnc2c(oc3ccccc32)c1=O	TDP1 cell CPT inconclusive, DT40 TDP1 no CPT inconclusive
COc1ccc(CCNC(=O)c2ccc3c(c2)N=C(C)c2cc(C)ccc2S3)cc1OC	TGFb SMAD3 inh inconclusive, TDP1 cell CPT inconclusive, DT40 TDP1 no CPT 15µM (no result: IL-1B inflam inh, ASM inhibitor)
CCOc1ccc(-c2cc(C)[n+](CCc3ccc(OC)c(OC)c3)c(-c3ccc(OCC)cc3)c2)cc1	TGFb SMAD3 inh inconclusive, IL-1B inflam inh -109, TDP1 cell CPT 0.82µM, DT40 TDP1 no CPT 1.2µM
O=C1OC2(c3cc(Br)c(O)cc3Oc3c2cc(Br)c(O)[c]3[Hg])c2ccccc21 (stereo unspecified)	TDP1 cell CPT 4.5µM, DT40 TDP1 no CPT 3.6µM (no result: TGFb SMAD3 inh, IL-1B inflam inh, ASM inhibitor, HepG2 tox)
CCCNC(=O)c1c(N)n(CC2CCCO2)c2nc3ccccc3nc12 (stereo unspecified)	TDP1 cell CPT inconclusive, DT40 TDP1 no CPT 21µM
CN1C2CCC1CC(OC(=O)c1ccc([N+](=O)[O-])cc1)C2 (stereo unspecified)	none
Nc1c(C(=O)NCCCc2ccccc2)c2nc3ccccc3nc2n1Cc1cccs1	TDP1 cell CPT inconclusive, DT40 TDP1 no CPT inconclusive
CCC1CN1P(=O)(Oc1ccc(Cl)cc1)N1CC1CC (stereo unspecified)	TDP1 cell CPT inconclusive, DT40 TDP1 no CPT inconclusive
C[n+]1c(-c2ccccc2)cc(-c2ccc(O)cc2)cc1-c1ccccc1	IL-1B inflam inh inconclusive, TDP1 cell CPT 18µM, DT40 TDP1 no CPT 21µM
CCn1cc(C=C2C(=O)NC(=O)NC2=O)c2ccccc21	IL-1B inflam inh inconclusive
COc1cccc(C(C(=O)NCc2ccco2)N(Cc2ccco2)C(=O)Cn2nnc3ccccc32)c1 (stereo unspecified)	TDP1 cell CPT inconclusive, DT40 TDP1 no CPT inconclusive
CC(C)OCCCNC(=O)c1c(N)n(CC2CCCO2)c2nc3ccccc3nc12 (stereo unspecified)	TGFb SMAD3 inh inconclusive, IL-1B inflam inh -64, TDP1 cell CPT inconclusive
CN1CCC2=C[C@@H](O)[C@@H]3OC(=O)c4cc5c(cc4C3C21)OCO5 (stereo partly specified)	none (no result: TGFb SMAD3 inh, IL-1B inflam inh, ASM inhibitor, HepG2 tox)

From PubChem BioAssay
